Screens: PubChem BioAssay, several laboratories
MsrA inhibitor: bovine MsrA inhibition; purified bovine MsrA, absorbance read-out; inhibition, % at 15.5 µM; actives 0.75% (n = 360,000); in the data active = inhibition above about 4.5%;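 note: 0% = vehicle wells with enzyme and 100% = reference inhibitor wells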
GC-A act: GC-A (human) enzyme activation; AID 1671463; activation, % at 10 µM; actives 0.14% (n = 370,000); HEK293 GC-A cells, cGMP TR-FRET, EC30 ANP; 0% at EC30 ANP, 100% saturating ANP; P16066; in the data active = activation above about 40%
GC-B act: GC-B (human) receptor activation | P20594 | HEK293-GC-B cells, CNP EC30, cGMP TR-FRET; 0% at EC30 CNP, 100% saturating CNP | activation, % at 10 µM | actives 0.11% (n = 370,000);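 active = activation at 10 µM reaching about 35% in either raw or pattern-adjusted values, limit read from the data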
MsrA act: activates bovine MsrA enzyme. purified bovine MsrA, absorbance read-out. activation, % at 10.6 µM. actives 0.3% (n = 360,000); in the data active = activation above about 7.5%;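 note: 0% = vehicle and 100% = reference activator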
* marks the source's active call; other numbers are inactive results; x = not tested or not shown; ! = repeats disagree. In the library only some 1.2% were active in any assay of this set; here they are far more common.

SMILES	MsrA inhibitor	GC-A act	GC-B act	MsrA act
COc1ccc(CNC(=O)c2cccc3c(-c4cccc(C(N)=O)c4)coc23)cc1OC	0.4	32.6	37.7*	-1.2
CC(C)CCn1cnc2c(c1=O)c1nc3ccccc3nc1n2Cc1ccc2c(c1)OCO2	-0.5	39.2	50.1*	-8.5
COc1ccc(S[C@]2(C(=O)N3CCCC3)CC(=O)N(c3ccsc3)[C@@H]2c2ccc(OC)cc2)cc1	x	-9.4	-5.6	x
CC(C)CN(CC(C)C)C(=O)c1ccc2c(c1)NC(=O)C(C)(C)O2	x	5.2	-2.0	x
C(=N\Nc1nc2ccccc2[nH]1)/c1cccs1	1.1	-2.5	-5.5	-0.5
Cc1ccc(/C=C2/NC(=O)N(Cc3ccccc3)C2=O)o1	0.1	39.8	46.3*	-3.1
O=c1cnnc(N/N=C/c2cccs2)[nH]1	4.6*	2.1	1.7	-4.4
CCCCCCCCN1C(=O)[C@@H](CC(=O)NCc2cccc(C(F)(F)F)c2)C[C@@]2(C(=O)OC)C1=C[C@H](COCc1ccccc1)O[C@@H]2C	x	-0.8	2.1	x
CCOC(=O)CCSc1nc(-c2ccc3c(c2)OCO3)cc(C(F)(F)F)c1C#N	1.4	42.0*	21.8	-4.9
S=C(c1ccc(-c2cccc(Cl)c2)o1)N1CCOCC1	0.3	28.7	35.3*	-4.6
COc1cccc(NC(=O)/C=C/c2ccco2)c1	4.6*	0.5	-0.1	-3.2
O=C1N2Cc3ccccc3C2CS(=O)(=O)N1C1CCCC1 (configuration not stated)	x	2.6	-2.6	x
CCCC(=O)OC[C@H]1CN(C2CCCC2)S(=O)(=O)c2c(Oc3ccc(F)cc3)cccc2O1	0.5	-6.1	-0.1	x
NC(=O)Cc1nc(-c2ccc(F)cc2)cs1	0.5	6.5	4.8	-0.8
CC(C(=O)NCCN1C(=O)S/C(=C\c2cccnc2)C1=O)N1C(=O)c2ccccc2C1=O (configuration not stated)	4.6*	-4.3	-1.1	-11.1
CCc1noc(C)c1C(=O)Nc1nc2c(F)cc(F)cc2s1	-0.1	7.8	-1.8	-4.8
Cc1ccc2nc(NC(=O)/C=C/c3ccc4c(c3)OCO4)sc2c1	0.4	2.4	0.2	-5.9
CCN(CC)C(=O)CSc1nnc(-c2ccccn2)n1C	x	2.7	-0.1	x
O=C(Nc1ccc(F)cc1)c1nc(S(=O)(=O)Cc2ccccc2)ncc1Cl	1.8	41.6*	14.1	-5.9
CCOc1ccc(-n2c(COc3ccccc3)nnc2SCC(=O)Nc2ccc3c(c2)OCCO3)cc1	x	-4.7	3.9	x
COc1cc(/C=N/NC(=O)c2nnn(-c3nonc3N)c2-c2cccs2)ccc1O	4.2	3.1	3.6	-10.9
CN(C)c1nc(NCc2ccccc2)nc(SCC(=O)Nc2ccccc2Cl)n1	0.3	3.7	0.5	-1.3
COC(=O)c1cc(-c2ccc(Br)cc2)on1	-0.1	59.3*	8.4	-4.9
Cc1ccc(NC(=O)/C=C/c2ccco2)nc1	5.0*	-6.0	-7.1	-5.1
COc1ccc(/C=N/NC(=O)c2ccc(NC(=O)c3cccc([N+](=O)[O-])c3)cc2)c(C(=O)O)c1OC	4.6*	0.1	1.2	-13.6
SMILES	MsrA inhibitor	GC-A act	GC-B act	MsrA act
CCOC(=O)CC[C@H](NC(=O)[C@@H]1CC=C[C@@H]2CCN(Cc3ccc(Cl)cc3)C(=O)[C@@H]21)C(=O)OCC	x	-8.6	1.4	x
CCCCNC(=O)C1CCCN1C(=O)Nc1cccc(C)c1 (configuration not stated)	x	1.7	-1.7	x
COc1cc(/C=N/NC(=O)c2cccc(NC(=O)c3ccccc3)c2)ccc1O	4.6*	0.5	6.0	-3.2
N#Cc1ccc(NC(=O)COC(=O)CSc2nnc(-c3ccc(Cl)cc3)o2)cc1	-1.0	62.3*	-10.2	-0.9
CSc1cccc(NC(=O)/C=C/c2ccco2)c1	1.1	-3.5	1.7	-3.7
CN(C)c1nc(NCc2ccccc2)nc(SCC(=O)Nc2ccccc2)n1	1.0	-4.0	1.7	18.0*
CN(Cc1ccccc1)C1=CC(=[N+]2CCCCC2)CC(C)(C)C1	4.7*	2.9	1.8	-17.8
O=C(COC(=O)c1cc([N+](=O)[O-])ccc1NCCO)Nc1cccnc1Cl	4.3	55.9*	57.1*	-3.1
COc1ccc(-c2nc3ccccc3n2Cc2ccccc2)cc1	-0.7	37.5	38.9*	-6.6
Nc1nnnn1/N=C/c1ccc(O)cc1	3.0	-1.4	-8.8	-2.8
COc1ccccc1CNC(=O)c1cc(S(=O)(=O)N2CCCC2)cn1C	1.4	-0.1	37.0*	-1.4
CC(C)(C)c1ccc(S(=O)(=O)N2CCCC(C(=O)N3CCN(Cc4ccccc4)CC3)C2)cc1 (configuration not stated)	x	-1.7	-2.9	x
CC(c1ccccc1)N1CC[C@H]2C=CC[C@@H](C(=O)Nc3cccc(Cl)c3)[C@H]2C1=O (some centres not stated)	x	-0.5	-4.9	x
COCCN1Cc2cc(C(=O)OC)c3c(c2C1=O)c1cc(OC)ccc1n3S(C)(=O)=O	0.7	0.3	-1.0	x
CC1CCc2c(sc(NC(=O)c3cccs3)c2C(=O)O)C1 (configuration not stated)	1.2	4.5	-7.0	-1.1
CCCC/C=C1/[C@H](c2ccccc2)N(C)C2=N[C@H](c3ccccc3)CC(=O)N21	x	-30.1	-30.7	x
Cc1ccccc1OCC(=O)Nc1sc(C(=O)Nc2cccc(C)c2C)c(C)c1C#N	x	55.8*	-8.8	-6.8
COC(=O)c1cc(CC(=O)c2ccc(O)cc2O)c(C)o1	7.2*	0.3	0.3	-3.7
O=C(/C=C/c1ccco1)Nc1ccc2c(c1)OCCO2	4.6*	4.0	4.7	-5.2
O=C(NCCc1ccc(Cl)cc1)c1ccc2c(c1)ncn2C1CCCCC1	x	-1.5	-6.3	x
COc1ccc(/C=C2\Sc3ccc(C(=O)NC4CC4)cc3N(C)C2=O)cc1OC	4.1	29.5	38.7*	-1.4
COCCn1c(=NC(=O)CCS(=O)(=O)c2ccccc2)sc2cc(C(=O)OC)ccc21	-0.7	61.1*	2.1	0.2
Cc1ccc(C)c(NC(=O)CSc2nc(C)cc(=O)[nH]2)c1	x	-2.4	-7.4	x
Cn1c(N)c(C(=O)COC(=O)c2cc(S(=O)(=O)N3CCOCC3)ccc2F)c(=O)n(C)c1=O	0.8	26.5	37.2*	-3.4
COc1ccc(/C=N/N=C/c2ccc(OC)c(O)c2)cc1O	7.1*	2.0	1.0	-4.7
CC1(C)CC(=O)c2sc(NS(=O)(=O)c3ccccc3)nc2C1	2.6	4.7	2.3	0.1
c1csc(CNc2ncnc3ccc(-c4ccc5c(c4)OCO5)cc23)c1	0.5	2.0	32.5*!	-13.9
O=C(COC(=O)c1ccc([N+](=O)[O-])cc1Cl)Nc1cccnc1Cl	-0.3	2.3	-3.5	-1.9
C[C@@H]1CN([C@H](C)CO)C(=O)c2cc(NC(=O)Nc3ccccc3)ccc2O[C@@H](C)CCCCO[C@H]1CN(C)S(=O)(=O)c1ccc(F)cc1	x	-0.7	-1.4	x
